Laboratory results from PubChem BioAssay (NCI).
This is part of a sample that, as a whole, favours compounds with a hit. Of some 83,000 tested, about 20% had one in any assay.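 Testing used 96-well plates and a 48-hour single-concentration exposure. Example: -40 means 40% of the starting cells died.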 Activity calls are given as the source filed them. The calls were made as follows: active = growth percent below 10; inactive = the rest.

test system: MDA-MB-468 breast; assay: NCI-60 one-dose screen, 48 h (100 = growth as untreated, 0 = no growth, -100 = all killed); details: 10 µM unless noted

SMILES | growth
Cc1ccc(Sc2ccccc2N)cc1 | 81.2% (inactive)
COc1ccc(S(=O)(=O)n2cc(C3OC(c4cc(OC)c(OC)c(OC)c4)=NN3C(C)=O)c3ccccc32)cc1OC (centres undefined) | 105% (inactive)
NCCn1cc(-c2nc(-c3c[nH]c4ncccc34)cs2)c2cc(Br)ccc21 | 66% (inactive)
COc1ccc2c(c1)CCCN2c1c2ccccc2nc2ccccc12 | -3.81% (active)
O=[N+]([O-])c1ccc(Cl)c(S(=O)(=O)O)c1 | 112% (inactive)
COc1cc(C2c3cc4c(cc3C(O)C(CO)C2CO)OCO4)cc(OC)c1OC (centres undefined) | -17.7% (active)
COc1cc(C2=NN(C=O)C(c3cccc(Nc4ccnc5cc(Cl)ccc45)c3)C2)cc(OC)c1OC (centres undefined) | 59.2% (inactive)
CCCC(C)(C)COC(=O)c1cccc(N)c1 | 109% (inactive)
NC(=O)Nc1cc(-c2cccc(F)c2)sc1C(=O)N[C@H]1CCCNC1 | -60.5% (active)
Cc1ccc(-c2nn(C)c(=O)c3noc(-c4ccc(C)cc4)c23)cc1 | 19.8% (inactive)
COc1ccc(NC(=O)CSc2nc(C)c(C(C)=O)n2-c2ccc([N+](=O)[O-])cc2)cc1 | 91.4% (inactive)
CCC(=O)Oc1ccc(OC)cc1 | 106% (inactive)
CCOC(=O)CSc1nnc(-c2cc3c([nH]c4ccccc43)c(-c3cccc(O)c3)n2)n1-c1ccc(C)cc1 | 27.2% (inactive)
C=CCN(CC=C)C(=O)[C@H](CC)[C@@H]1CC[C@@H](C)[C@@H]([C@H](C)[C@@H](O)[C@@H](C)C(=O)[C@H](CC)C2O[C@]3(C=C[C@@H](O)[C@]4(CC[C@@](C)([C@H]5CC[C@](O)(CC)[C@H](C)O5)O4)O3)[C@H](C)C[C@@H]2C)O1 (some centres undefined) | -19.1% (active)
